From PubChem BioAssay
A selection: hits, their analogues and other compounds. The true share with any hit is near 1.7%.
RecA splice inh – blocks M. tuberculosis RecA intein splicing | cell-free RecA intein splicing, fluorescence | AID 2221 | inhibition, % (concentration not given with the values) | P9WHJ3 | actives 0.75% (n = 290,000); in the data active = inhibition above about 30%
SARS 3CLpro inh – SARS-CoV 3CLpro protease inhibition. P0C6X7. recombinant SARS-CoV 3CLpro, quenched FRET peptide cleavage. inhibition, % at 6 µM. actives 0.14% (n = 290,000); in the data active = inhibition above about 12%
VHR inh abs – DUSP3 (human) phosphatase inhibition; P51452; recombinant VHR phosphatase, pNPP absorbance; inhibition, % at 13.3 µM; actives 0.52% (n = 290,000); in the data active = inhibition above about 50%
Target sequence (P51452 whole entry, looked up): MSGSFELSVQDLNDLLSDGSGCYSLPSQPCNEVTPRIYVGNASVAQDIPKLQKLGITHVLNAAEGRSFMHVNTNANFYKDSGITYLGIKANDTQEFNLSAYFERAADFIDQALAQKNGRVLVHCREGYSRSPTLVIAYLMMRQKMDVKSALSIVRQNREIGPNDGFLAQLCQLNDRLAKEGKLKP
SSB-PriA inh – K. pneumoniae PriA-SSBct interaction inhibition | AlphaScreen SSBct-PriA binding, biotinylated peptide | inhibition, % at 33 µM | actives 0.6% (n = 430,000) | AID 1272365; in the data active = inhibition mostly above about 37%, no sharp cut-off; inactive = mostly below about 20%
CCHFV vOTU inh – CCHFV vOTU protease inhibition. Pep-AMC fluorescence. inhibition, % at 11.5 µM. actives 0.55% (n = 370,000); in the data active = inhibition above about 30%
GFP chromo cs – counter-screen GFP chromophore formation inhibition | shares compounds with RecA splice inh | cell-free GFP chromophore formation, fluorescence | EC50, µM | actives 83% (n = 2,100); call rule not given here
Hits are given with their value; n = inactive; x = no result given.

SMILES | RecA splice inh | SARS 3CLpro inh | VHR inh abs | SSB-PriA inh | CCHFV vOTU inh | GFP chromo cs
Fc1ccc(-[n+]2nc(Nc3ccccc3)sc2-c2c3ccccc3cc3ccccc23)cc1 | 49 | n | n | n | n | 16
O=C(NCc1cc(-c2ccc3c(c2)OCO3)on1)c1ccccc1S(=O)(=O)C(F)F | x | x | x | n | x | x
COc1cccc(NC(=O)C2CC(=O)NC(=NNC(=O)c3ccc(C)cc3)S2)c1 (stereo not drawn) | x | x | x | n | x | x
CCCc1nn(C)c2c1C(c1ccncc1)C(C#N)=C(N)O2 (stereo not drawn) | 64 | n | n | n | n | 30
COCCNC(=O)CSc1nc(-c2ccc(OC)c(OC)c2)cc(C(F)(F)F)n1 | n | n | n | n | n | x
O=C(NC1CCCC1)C(c1ccc(F)cc1)N(Cc1ccc(Cl)cc1)C(=O)CCl (stereo not drawn) | 59 | n | n | n | n | 7
N#Cc1nc(Cc2ccccc2)oc1NCc1cccnc1 | n | n | n | n | n | x
Cc1ccc(Nc2ccc(NCCNC(=O)COc3ccc(-n4cccn4)nn3)nn2)nc1 | x | x | x | n | x | x
c1cncc(-c2n[nH]c(-c3cnccn3)n2)c1 | x | x | x | n | x | x
Cc1noc(Cc2ccccc2NC(=O)Cn2cnc3ccccc3c2=O)n1 | x | x | x | n | x | x
CCc1ccccc1N1C(=O)C(Cl)=C(N2CCOCC2)C1=O | 67 | n | n | n | n | 9.9
O=C(OCn1ncc(Cl)c(Cl)c1=O)c1cccc(C(F)(F)F)c1 | 94 | n | n | n | x | 1.6
COc1ccc(S(=O)(=O)NCCc2ccc(N3CCCC3)cc2)cc1Cl | x | x | x | n | x | x
CCOc1ccc(C(=O)Nc2ccc3c(c2)N(CCOC)CCC3)cc1OCC | x | x | x | n | x | x
CC(=CC(=O)c1cccnc1)Nc1ccc(C)c(C)c1 | x | x | x | n | x | x
COc1ccc(-c2nc(S[C@@H](CC(=O)NCc3cccnc3)c3ccc(OC)c(OC)c3)n[nH]2)cc1 | x | x | x | n | x | x
O=c1cc(-c2cccc([N+](=O)[O-])c2)[nH][nH]1 | 96 | n | n | n | n | 11
O=C1C(Cl)=C(N2CCOCC2)C(=O)N1c1ccc(Br)cc1 | 53 | n | n | n | n | 2.5
Cc1ccc(-c2cc(NC(=O)CCl)n(-c3ccccc3)n2)cc1 | 73 | n | n | n | n | 33
CC1=NN(c2nc(-c3ccccc3)cs2)C(=O)C1 | 66 | n | n | n | n | 8.5
COc1ccc(/C=C/C(=O)c2ccccc2)cc1COc1ccc(F)cc1 | 41 | n | n | n | n | n
COC(=O)c1ccc(OC(=O)c2cccs2)cc1 | n | n | n | n | n | x
CCOC(=O)c1sc(NC(=O)c2sc(-c3ccccc3)nc2C)c(C(=O)OCC)c1C | x | x | x | n | x | x
Cc1ccccc1N1C(=O)C(Cl)=C(N2CCOCC2)C1=O | 59 | n | n | n | n | 12
Cc1cc(NC(=O)Cc2ccc(F)cc2)n(-c2nc3c(cnn3-c3cccc(C)c3C)c(=O)[nH]2)n1 | x | x | x | n | x | x
SMILES | RecA splice inh | SARS 3CLpro inh | VHR inh abs | SSB-PriA inh | CCHFV vOTU inh | GFP chromo cs
c1ccc(-c2nc3cc4ccccc4cc3[nH]2)nc1 | n | n | n | n | n | x
COc1ccc(C(CC(=O)NCCN2CCOCC2)Sc2n[nH]c(-c3ccc(Cl)cc3)n2)cc1 (stereo not drawn) | x | x | x | n | x | x
Cc1ccc(CN2CCC(C(=O)Nc3cccc(-c4cccc(F)c4)c3)CC2)o1 | n | n | n | n | n | x
O=C(COc1ccccc1F)NCCn1ccnc1-c1ncccn1 | x | x | x | n | x | x
CCCCNC(=O)CSc1nc(CCC)nc2ccccc12 | n | n | n | n | n | x
COC1=CC(=O)C(O)=C(CCCCCCC/C=C/CCCCCCCC2=C(O)C(=O)C=C(OC)C2=O)C1=O | 76 | x | x | x | x | 2.1
CSCCC(C)(O)CNS(=O)(=O)C1CC1 (stereo not drawn) | x | x | x | n | x | x
O=Cc1ccc(Sc2nnc(-c3ccccc3)o2)c([N+](=O)[O-])c1 | 55 | n | n | n | x | 26
O=[N+]([O-])c1c(Nc2ccc(O)cc2)cc(Cl)c2nonc12 | 95 | n | n | n | n | 1
C/C(=N/NS(=O)(=O)c1cccc([N+](=O)[O-])c1)c1c[nH]c2ccccc12 | n | n | n | x | n | x
CCOc1ccc(NC(=O)C(c2ccccn2)N(C(=O)CCl)c2ccc(F)cc2)cc1 (stereo not drawn) | 66 | n | n | n | x | 15
COc1ccc(NC(=O)c2cc3c(=O)[nH]c(-c4ccsc4)cn3n2)cc1F | x | x | x | n | x | x
O=C(O)c1cccc(Nc2cc(Cl)c3nonc3c2[N+](=O)[O-])c1 | 88 | n | n | n | n | 4.8
O=c1cc(-c2ccc(Cl)c(Cl)c2)[nH][nH]1 | 88 | n | n | n | n | 6.6
Cc1ccc(-c2ccc(=O)n(Cc3nc(-c4ccc(F)cc4)no3)n2)cc1 | x | x | x | n | x | x
CCCC(=O)N(C1CC(C)C(C#N)(C#N)C1(C#N)C#N)N(C)C (stereo not drawn) | 93 | n | n | n | n | 4.9
O=S(=O)(c1ccccc1Cl)N(CCc1cccs1)Cc1ccoc1 | x | x | x | n | x | x
CCC(C(=O)NCCCN1CCN(CC)CC1)n1nc(C)n2c(cc3occc32)c1=O (stereo not drawn) | n | n | n | n | n | x
CCCc1noc2c1C(c1ccoc1)C(C#N)=C(N)N2 (stereo not drawn) | 79 | n | n | n | n | n
Brc1ccc(CNc2ccc3ncccc3c2)cc1 | 39 | n | n | n | n | n
CC(C)(C)c1ccc(/C=C(\c2nc3ccccc3[nH]2)S(=O)(=O)c2ccccc2)cc1 | 82 | x | x | n | x | 6.6
Cc1ccc(N2C(=O)C(Cl)=C(N3CCOCC3)C2=O)c(C)c1 | 60 | n | n | n | n | 11
Cn1c(=O)c([N+](=O)[O-])c(-n2ccnc2)c2ccccc21 | 66 | n | n | n | n | 19
O=C1C[C@@]2(CCN(C(=O)c3cc(=O)c4ccccc4o3)C2)Oc2ccccc21 | x | x | x | n | x | x
O=S(=O)(Nc1c(O)ccc2ccccc12)c1cccc2ccccc12 | 84 | x | x | n | x | 4.3
SMILES | RecA splice inh | SARS 3CLpro inh | VHR inh abs | SSB-PriA inh | CCHFV vOTU inh | GFP chromo cs
COc1ccc(/C=C/C(=O)c2ccc(O)cc2)cc1COc1ccc(F)cc1 | 36 | n | n | n | n | n
Cc1cccc(NC(=O)C2CC(=O)NC(=NN=Cc3ccco3)S2)c1 (stereo not drawn) | x | x | x | n | x | x
COc1ccc(-c2cc(=O)[nH][nH]2)cc1 | 98 | n | n | n | n | 1.9
O=C(c1ccco1)[C@@H]1[C@@H]2C(=O)N(c3ccc(F)cc3)C(=O)[C@@H]2[C@H]2C=Cc3ccccc3N21 | x | n | n | n | n | x
COC(=O)c1c(NC(=O)/C=C/C(=O)O)sc(C)c1-c1ccc(C(C)C)cc1 | 77 | n | n | n | n | 13
OC(CNCCC1C=Nc2ccccc21)Cn1c2ccc(Cl)cc2c2cc(Cl)ccc21 (stereo not drawn) | 48 | n | n | 65 | n | 37
O=S(=O)(c1ccc2c(c1)CCCC2)N1CC(c2nc3ccccc3[nH]2)C1 | x | x | x | n | x | x
O=C(Nc1nc(-c2ccc3c(c2)CCCC3)cs1)c1cc(=O)c2ccccc2o1 | x | x | x | n | x | x
Clc1ccc(-c2nnc(Sc3nc4ccccc4o3)c3ccccc23)cc1 | 57 | n | n | n | n | 0.62
CCSc1c([N+](=O)[O-])c(=O)n(-c2ccccc2)c2ccccc12 | 40 | x | x | n | n | n
COC(=O)c1c(NC(=O)/C=C/C(=O)O)sc(C)c1-c1ccc(C)c(C)c1 | 63 | n | n | n | n | 38
